# Source: PubChem
# FEN1 inh: inhibitors of human flap endonuclease 1; Recombinant FEN1 flap cleavage, fluorescence, 15 min; Potency, µM (highest dose often 114 µM), inactives show at the highest dose activity change, negative = inhibition, hits mostly inhibitors; AID 588795; 390,000 compounds, 0.35% hits; further: potency means the concentration at half of the fitted maximal effect; nearly all actives have a fitted effect of over 65% in size
#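 Concentration–response screening of FEN1 (10 nM): 15 min compound preincubation at room temperature, reaction started with 50 nM substrate and read at 0 and 15 min. Corrected, normalized data were fitted by a four-parameter Hill equation.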
# TDP1 inh: blocks human tyrosyl-DNA phosphodiesterase 1 | Q9NUW8 | recombinant TDP1, AlphaScreen DNA substrate cleavage | Potency, µM (doses to about 130 µM), inactives show at the top dose activity change, negative = inhibition, actives largely listed as inhibitors | 350,000 compounds, 0.28% hits | AID 485290; further: potency means the concentration at half of the fitted maximal effect; nearly all actives have a fitted effect of over 40% in size
#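 Here, a 5' biotin and 3' phosphotyrosine-FITC DNA oligonucleotide reports Tdp1 activity: intact substrate bridges AlphaScreen beads, while cleavage leaves a 3' phosphate and drops signal. All incubations at room temperature.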
# PI4K2A inh: PI4K2A (human) kinase inhibition; purified PI4K2A, ADP-Glo luminescence, 1 h; active compounds read low; activity change, negative = inhibition, % at 76.9 µM; 420,000 compounds, 0.13% hits; AID 1346378; in the data active means activity change below about -50%; inconclusive means mostly about -30% to -49%;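 further: -100% = wells without enzyme as full effect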
#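 In this quantitative HTS, ADP production by PI4K2A was quantified luminescently after 1 h at ambient temperature; 100 microM adenosine served as plate-quality control.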
# Tb PGK inh: inhibitors of T. brucei phosphoglycerate kinase; PGK/GAPDH coupled, Kinase-Glo luminescence, 60 min; Potency, µM (highest dose often 57.5 µM), for inactives: at the highest dose activity change, negative = inhibition, usual class: inhibitors; 380,000 compounds, 0.043% hits; AID 602233; further: potency means the concentration at half of the fitted maximal effect; nearly all actives have a fitted effect of over 60% in size
# Target sequence (P07378 whole entry, looked up): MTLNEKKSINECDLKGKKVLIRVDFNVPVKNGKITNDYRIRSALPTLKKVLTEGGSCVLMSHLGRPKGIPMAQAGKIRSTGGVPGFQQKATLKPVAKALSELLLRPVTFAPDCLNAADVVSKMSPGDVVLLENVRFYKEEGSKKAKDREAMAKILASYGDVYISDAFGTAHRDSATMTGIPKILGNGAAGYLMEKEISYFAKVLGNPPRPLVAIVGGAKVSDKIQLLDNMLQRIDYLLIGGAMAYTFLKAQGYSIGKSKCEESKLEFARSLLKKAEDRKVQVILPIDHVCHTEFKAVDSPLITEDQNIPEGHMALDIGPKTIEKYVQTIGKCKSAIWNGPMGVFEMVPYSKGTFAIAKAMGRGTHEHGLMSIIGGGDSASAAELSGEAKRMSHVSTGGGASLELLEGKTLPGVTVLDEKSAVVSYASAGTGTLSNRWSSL
#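 Luminescent ATP detection (Kinase-Glo Plus) follows a 60-minute room-temperature incubation, with wells lacking PGK as controls. Buffer: 100 mM TEA (pH 7.6), 5 mM MgCl2, 0.01% Tween-20. Coupling enzyme GAPDH (100 nM final) supplies unstable 1,3-BPG in-well.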
# Tb PFK inh: T. brucei PFK enzyme inhibition; O15648; Potency, µM (highest dose often 57.5 µM), for the others: at the top dose activity, negative = inhibition, most hits filed as inhibitors; T. brucei PFK, ADP-Glo luminescence; AID 485367; 330,000 compounds, 0.17% hits;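 further: potency means the concentration at half of the fitted maximal effect; 0% = uninhibited 1x PFK enzyme wells and -100% = no-enzyme wells; nearly all actives have a fitted effect of over 60% in size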
#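 Luminescent ADP detection (ADP-Glo, two-step: ATP depletion then ADP-to-ATP conversion for luciferase) reported PFK activity after 45 min room-temperature reaction of 1.25 nM enzyme with 0.5 mM F6P and 0.1 mM ATP at pH 8.0.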
# APE1 inh-1: APE1 (human) endonuclease inhibition | P27695 | AID 2517 | 350,000 compounds, 0.35% hits | Potency, µM (titrated, usually from 65.8 µM), without a hit: top-dose activity change, negative = inhibition, hits mostly inhibitors | recombinant APE1, TAMRA/BHQ-2 abasic DNA cleavage fluorescence;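 further: potency means the concentration at half of the fitted maximal effect; plate controls were vehicle for no effect and reference inhibitor for full effect; nearly all actives have a fitted effect of over 55% in size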
#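 Endonuclease cleavage of a quenched abasic-site DNA duplex (50 nM) by APE1 (0.75 nM) was tracked by TAMRA dequenching. Compounds were preincubated with enzyme 15 min at room temperature; data normalized to buffer-only and DMSO wells plus NSC13755 control.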
# APE1 dye cs: counter-screen for APE1 inhibitors: DNA dye displacement; shares compounds with APE1 inh-1; DNA fluorescent dye displacement counterscreen, fluorescence; Potency, µM (doses to about 28.5 µM), for the others: at the highest dose activity change, negative = inhibition, most hits filed as inhibitors; 480 compounds, 7% hits; AID 2564;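 further: loss of thiazole orange fluorescence as the dye is displaced from duplex DNA; potency means the concentration at half of the fitted maximal effect; 0% = ThO with dsDNA and no compound and -100% = ThO without dsDNA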
# EndoIV counter: counter-screen for APE1 inhibitors: inhibitors of E. coli endonuclease IV; E. coli Endo IV, fluorogenic AP-site DNA cleavage; shares compounds with APE1 inh-1; Potency, µM (doses to about 27.1 µM), for inactives: at the highest dose activity change, negative = inhibition, usual class: inhibitors; 560 compounds, 4% hits;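 further: potency means the concentration at half of the fitted maximal effect; plate controls were uninhibited enzyme wells for no effect and no enzyme buffer wells for full effect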
# APE1 inh-2: APE1 (human) endonuclease inhibition, confirmation. shares compounds with APE1 inh-1. purified APE1, fluorogenic abasic-site DNA cleavage. Potency, µM (top dose mostly 57.1 µM), inactives show at the highest dose activity change, negative = inhibition, usual class: inhibitors. 750 compounds, 44% hits. AID 2572; further: potency means the concentration at half of the fitted maximal effect; nearly all actives have a fitted effect of over 30% in size
# APE1 FP inh: APE1 (human) DNA binding inhibition, fluorescence polarization; shares compounds with APE1 inh-1; APE1 binding to TAMRA-labelled double-stranded DNA, fluorescence polarization displacement; Potency, µM (doses to about 28.5 µM), for the others: at the top dose activity, negative = inhibition, actives largely listed as inhibitors; 480 compounds, 7% hits; AID 2573; further: potency means the concentration at half of the fitted maximal effect
# Starred values were filed as active, the others as inactive; i = inactive; ? = inconclusive; . = no result shown; [ ] = another dose, or the depositor's remark. A selection: hits, their analogues and other compounds. The true share with any hit is near 0.8%. Unless noted, the call rests on the fitted dose curve; in most records, active means well fitted curve in the direction sought with a large enough effect; inconclusive means small, poorly fitted or top-dose-only effect, or another doubt; inactive means no such curve, though single readings can be large; an effect the other way counts as inactive or inconclusive. Unless noted, on the % scale 0 is the no-effect control and ±100 the full control effect.
SMILES,FEN1 inh,TDP1 inh,PI4K2A inh,Tb PGK inh,Tb PFK inh,APE1 inh-1,APE1 dye cs,EndoIV counter,APE1 inh-2,APE1 FP inh
Cc1ccc2oc(=O)c3c4cc(O)c(O)cc4oc3c2c1,.,3.9%,.,.,.,?,.,.,.,.
COc1ccc(C2c3c(ncn(CCCc4ccccc4)c3=N)Oc3ccc4ccccc4c32)cc1OC (configuration not stated),.,6.5%,.,.,.,.,.,.,.,.
O=C1NC(=S)/C(=C\c2ccc(-c3ccccc3Cl)o2)S1,?,5.6%,-4.7,-23.7%,-0.6%,-9.1%,.,.,.,.
N#CN1CCC(NC(=O)c2ccc(C(F)(F)F)cc2)CC1,.,0.9%,.,.,.,.,.,.,.,.
CN(C)CCC=C1c2ccccc2C=Cc2ccccc21,11.7%,10.9%[56.1 µM],3.3,-3.3%,-4.7%,2.1%,.,-11.8%[57.1 µM],-12.6%,.
Cc1nc(SCC(=O)O)c(C#N)c2c1CCCC2,-5.6%,10µM*,-18.0,-16.3%,0.0%,?,.,.,?,.
CC(=O)Nc1ccc(NC2=C/C(=N/S(=O)(=O)c3cccs3)c3ccccc3C2=O)cc1,-12.6%,5.8%,-10.6,-16.8%,-7.5%,7.1%,.,.,.,.
N#CC1=C(N)OC2=C(CC/C2=C\c2ccc(F)cc2)C1c1ccc(F)cc1 (configuration not stated),.,-2.7%,.,.,-1.7%,0.5%,.,.,.,.
O=S(=O)(NC1CCCCC1)c1cccc(-c2nnc(-c3ccccc3)o2)c1,-10.1%,-4.2%,-5.4,2.1%,3.0%,?,1.1%,-6.3%,-3.6%[24.4 µM],-9.8%
O=C(CSc1nnc(COc2ccccc2Cl)o1)NC(=O)NCc1ccco1,-10.6%,-2.9%,-5.7,-10.8%,?,11.2µM*,?,-3.6%,14.1µM*,0.4%
Cc1cc2c3c(cccc3n1)C(=O)c1ccccc1-2,.,13.7%,.,.,.,?,?,6.3%,?,2.51µM*
CCc1ccc(NC(=O)CSc2nc(NS(=O)(=O)c3ccccc3)cc(=O)[nH]2)cc1,5.8%,.,-0.8,-1.3%,?,7.94µM*,2.5%,15.7%,-9.6%[24.4 µM],0.3%
O=C1c2ccccc2NC(c2ccc(-c3ccc(-c4ccccc4)cc3)o2)N1O (configuration not stated),.,.,.,.,.,15.1%,.,.,.,.
CCCn1c(=O)c(C(=O)Nc2ncccc2O)c(O)c2ccccc21,7.1%,.,1.9,-1.9%,-0.7%,-13.5%,.,.,.,.
O=C(CSc1nnc(SCc2ccccc2)s1)N/N=C/C=C\c1ccco1,?,?,-21.6,-23.9%,-13.3%,17.8µM*,12.6µM*,-10.4%,12.6µM*,?
COc1cccc2sc3ccc(NCCC4CCCN4C)cc3c(=O)c12 (configuration not stated),?,.,-0.6,-2.0%,-5.0%,-28.0%,.,.,.,.
COc1cc(O)c2c(c1)oc(=O)c1c3cc(O)c(O)cc3oc21,.,.,.,.,.,1.78µM*,8.91µM*,87.2%[57.1 µM],4.47µM*,0.5%[57.1 µM]
